Laboratory results from PubChem BioAssay AID602293 (National Center for Advancing Translational Sciences (NCATS), 2012).
In all, about 1,300 compounds went through this assay and about 30 (2%) were called active. Roughly 10% stayed inconclusive and do not appear here. The entries come from a sample that favours actives as a whole. Unmarked numbers belong to inactive results. The call rests on the fitted dose curve; in most records, active means well fitted inhibition curve with a large enough effect; inconclusive means small, poorly fitted or top-dose-only effect; inactive means flat fitted curve, though single readings scatter.

test: qHTS for antagonists of the Thyroid Stimulation Hormone Receptor: Hit Validation in HTRF Activity in a Luteinizing Hormone Receptor Cell Line; conditions: LHR-expressing cell line, cAMP HTRF, antagonist mode; series mostly up to 58 µM; activity change, negative = inhibition: at the top concentration
Excerpt: The thyroid-stimulating hormone receptor (TSHR) is a member of the 7 trans-membrane-spanning receptor (7TMR) family of cell surface receptors. TSHR-mediated hyperthyroidism is important in thyroid pathology. The development of small molecule antagonists of TSHR may lead to therapeutic approaches for TSHR-mediated hyperthyroidism caused by constitutively activating mutations or stimulating auto-antibodies associated with Graves' disease. Graves' disease is the leading cause of hyperthyroidism and is caused by autoantibodies that stimulate TSHR (TsAbs) causing thyroid growth and unregulated overproduction of thyroid hormones and existing treatments have liabilities (agranulocytosis). In addition, TSHRs are known to be expressed in multiple extrathyroidal tissues including bone, brain, kidney, testis, fat and cells of the immune system but the role of the TSHR in these tissues is not clear. Therefore, TSHR antagonists/inverse agonists could be used as probes of extrathyroidal TSHR function. Finally, TSHR inverse agonists, which are a subclass of antagonists that inhibit agonist-independent (or basal or constitutive) TSHR signaling, could be used to inhibit TSH-independent signaling in patients with recurrent or metastatic thyroid cancer who are receiving thyroid hormone to suppress TSH.
In collaboration between scientist from the NCGC and the NIDDK, a miniaturized HTRF high-throughput screen was developed. It's a cell based assay, where an anti cAMP antibody contains a fluorescent cryptate tag (excitation 337 nm; emission 620 nm) and the acceptor is cAMP-d2 (excitation 620 nm; emission 665 nm). When antibody and cAMP-d2 interact and are excited by a 337 nm light, a FRET occurs resulting in emission at 665 nm. The assay is competition between cAMP-d2 and cAMP (from the cell lysate). The homogeneous protocol allows for one step dispense after stimulation that is automation friendly. In order to confirm specificity of the compounds to the TSHR, a confirmatory assay was conducted on a similar family member, the Luteinizing Hormone (LH) receptor, transfected into a HEK 293 cell line, using an orthogonal detection technology to measure cAMP stimulation: antibody-based Homogeneous Time Resolved Fluorescence (HTRF).
NIH Chemical Genomics Center [NCGC]
NIH Molecular Libraries Probe Centers Network [MLPCN]
Assay Provider: Marvin Gershengorn, NIDDK
Homogeneous Time Resolved Fluorescence (HTRF) cAMP Assay. HEK 293 cells stably transfected with a vector containing the LH receptor and maintained under hygromycin selection were obtained from the laboratory of Dr. Marvin Gershengorn. Compounds were assayed using a HTRF cAMP detection kit (Cisbio) on the LH receptor transfected cell line. Briefly, 750 cells were plated in 2.5 ul/well of complete media (DMEM containing 10 % FCS, and 100 uM RO 20-1724) in 1536 well solid bottom white plates and 23 nl/well compound in DMSO solution or controls was added. Following 30 minute incubation at room temperature, 2.5 ul/well of labeled d2 cAMP and 2.5 ul/well of anti-cAMP antibody (both diluted 1:20 in lysis buffer) were added to each well using a flying reagent dispenser (Aurora Discovery, San Diego) . Plates were measured using the Envision plate reader (PerkinElmer, Boston, MA) with excitation at 330 nm and emissions of 615 nm and 660 nm.
On the % scale 0 is the no-effect control and ±100 the full control effect; potency means the concentration at half of the fitted maximal effect.

Row | SMILES | Potency | activity change, negative = inhibition
1 | COc1cc2c(cc1/C=C/[N+](=O)[O-])OCO2 | – | -4.92%
2 | C[C@]12CC[C@H]3C(CCC4(O)CC(O)CC[C@]34C=O)C1=CC[C@H]2c1ccc(=O)oc1 (stereo not given in full) | – | -4.69%
3 | COC(=O)C1=C(c2ccc(OC(F)(F)F)cc2)C[C@@H]2CC[C@H]1N2C(=O)N1CCC(C)CC1 | – | -4.89%
4 | Oc1ccc(-[n+]2c(-c3ccccc3)cc(-c3ccccc3)cc2-c2ccccc2)cc1 | 39.8 µM (active) | –
5 | Cc1ccc(-c2cc(-c3ccccc3)cc(-c3ccccc3)[n+]2-c2ccccc2)cc1 | 42.6 µM (active) | –
6 | O=C(C1CCN(c2nc3ccc(Br)cc3s2)CC1)N1CCC2(CC1)OCCO2 | – | -2.84%
7 | OCC[n+]1c2ccccc2nc2ccc(N3CCOCC3)cc21 | – | -8.16%
8 | CC(=O)c1ccc2c(c1)C1C(Cl)C(Sc3ccccc3[N+](=O)[O-])CC1C(C(=O)O)N2 (stereo not given) | – | -4.58%
9 | N#CC(C#N)=NNc1ccc(-n2ccc(C(F)(F)F)n2)cc1 | – | -4.9%
10 | Cc1ccc(C[n+]2c(-c3ccc(C)cc3)cc(-c3ccc(C)cc3)cc2-c2ccc(C)cc2)cc1 | 37.9 µM (active) | –
11 | CN(C)CC1Oc2ccccc2OC1(O)c1ccccc1 (stereo not given) | – | -2.31%
12 | COC(=O)C1=C(c2ccc(-c3ccccc3)c(F)c2)C[C@@H]2CC[C@H]1N2C(=O)NCC1CC1 | – | -6.08%
13 | COC(=O)C1=C(c2ccc(-c3ccccc3)c(F)c2)C[C@@H]2CC[C@H]1N2C(=O)N1CCOCC1 | – | -5.52%
14 | C[C@H]1O[C@@H](OC2CC[C@]3(C=O)[C@H]4CC[C@]5(C)[C@@H](C6=CC(=O)OC6)CC[C@]5(O)[C@@H]4CC[C@]3(O)C2)CC2OC(C)(C)OC21 (stereo not given in full) | – | -0.216%
15 | COc1ccc(-[n+]2c(-c3ccccc3)cc(-c3ccc(C)cc3)cc2-c2ccccc2)cc1 | – | -4.98%
